Compounds without any hit were thinned out: in the full panel of roughly 79,000, 15% have a hit. Calls of active or inactive are those of the source. Cut-off read from the data, not from the text of the source: active = growth inhibition above about 70%; inactive = the rest.
What was measured:
[1] = NCI Yeast Anticancer Drug Screen. Data for the rad50 strain (AID 155);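 note: 0% = growth of vehicle-only cultures of the same strain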; conditions: S. cerevisiae rad50 strain growth inhibition, active compounds read high
How it was run: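 DNA repair mutant yeast, compound exposure, growth read-out; inhibition is taken relative to vehicle.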

[2] = NCI Yeast Anticancer Drug Screen. Data for the mec2-1 strain (AID 157); conditions: S. cerevisiae mec2-1 strain, active compounds read high
How it was run: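 Test agents were screened against the mec2-1 yeast strain, with defined DNA repair or cell cycle alteration. Growth was scored as inhibition against vehicle-only controls.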

[3] = NCI Yeast Anticancer Drug Screen. Data for the sgs1 mgt1 strain (AID 161);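 note: 0% = growth of cultures given vehicle only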; conditions: S. cerevisiae sgs1 mgt1 strain, active compounds read high
How it was run: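 Inhibition of yeast growth, normalised to vehicle-treated controls, is reported for a strain bearing genetic alterations in DNA damage repair.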

[4] = NCI Yeast Anticancer Drug Screen. Data for the cln2 rad14 strain (AID 165);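 note: 0% = growth equal to vehicle treated cultures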; conditions: S. cerevisiae cln2 rad14 strain, active compounds read high
How it was run: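 Growth of compound-exposed yeast (cln2 rad14 genotype) measured and expressed as inhibition relative to vehicle.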

[5] = NCI Yeast Anticancer Drug Screen. Data for the bub3 strain (AID 167); conditions: S. cerevisiae bub3 mutant strain, active compounds read high
How it was run: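 In this screen, a yeast mutant lacking normal mitotic checkpoint function is challenged with compound. Relative growth versus vehicle gives the inhibition value.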

[6] = NCI Yeast Anticancer Drug Screen. Data for the mlh1 rad18 strain (AID 175); conditions: S. cerevisiae mlh1 rad18 strain growth inhibition, active compounds read high
How it was run: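 In this whole-cell yeast screen, a strain with altered DNA damage repair is challenged with compound, and its growth is measured against matched vehicle-treated controls.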

[7] = at 5.0 µM (retest, dose inferred, filed as 0.5)
[8] = at 50.0 µM (retest, dose inferred, filed as 5.0)

Measured: growth inhibition

CCCCCCCN(CCCCCCC)CC(=O)NC(=O)c1ccccc1
active: [1]; [8] 99% | [1]; at 50.0 µM 99.4% | [2]; [8] 98% | [2]; at 50.0 µM 97.2% | [3]; [8] 99% | [3]; at 50.0 µM 99.5% | [4]; [8] 99% | [4]; at 50.0 µM 96.8% | [5]; [8] 99% | [5]; at 50.0 µM 99.3% | [6]; [8] 99% | [6]; at 50.0 µM 99.3%
inactive: [1]; [7] 29% | [2]; [7] 21% | [3]; [7] 23% | [4]; [7] 33% | [5]; [7] 43% | [6]; [7] 26%

[O-][n+]1ccccc1Sc1nc(Sc2cccc[n+]2[O-])nc(Sc2cccc[n+]2[O-])n1
active: [1]; [7] 98% | [1]; [8] 99% | [1]; at 50.0 µM 89.8% | [2]; [7] 99% | [2]; [8] 99% | [2]; at 50.0 µM 91.7% | [3]; [7] 99% | [3]; [8] 98% | [3]; at 50.0 µM 92.7% | [4]; [7] 98% | [4]; [8] 98% | [4]; at 50.0 µM 90% | [5]; [7] 98% | [5]; [8] 99% | [5]; at 50.0 µM 90.3% | [6]; [7] 100% | [6]; [8] 99% | [6]; at 50.0 µM 88.4%

CS/C(=N\C(=S)N(C)C)N(c1ccccc1)c1nc(=[N+](C)C)ss1
inactive: [1]; [7] 27% | [2]; [7] 13% | [2]; [8] 67% | [3]; [7] 38% | [4]; [7] 1% | [5]; [7] 27% | [6]; [7] 22%
active: [1]; [8] 98% | [1]; at 50.0 µM 98.5% | [2]; at 50.0 µM 99.5% | [3]; [8] 98% | [3]; at 50.0 µM 97.9% | [4]; [8] 99% | [4]; at 50.0 µM 86.1% | [5]; [8] 97% | [5]; at 50.0 µM 98.8% | [6]; [8] 98% | [6]; at 50.0 µM 98.7%

O=c1ccc2ccc(Cl)cc2[nH]1
inactive: [1]; [7] -9% | [1]; [8] 1% | [1]; at 50.0 µM -27.9% | [2]; [7] -5% | [2]; [8] 16% | [2]; at 50.0 µM -5.9% | [3]; [7] -5% | [3]; [8] -8% | [3]; at 50.0 µM 8.05% | [4]; [7] 17% | [4]; [8] 17% | [4]; at 50.0 µM 50% | [5]; [7] 4% | [5]; [8] 1% | [5]; at 50.0 µM -10.3% | [6]; [7] 9% | [6]; [8] 20% | [6]; at 50.0 µM 4.8%

O=C(Nc1ccccc1)OCCN=C1c2ccccc2CCc2ccccc21
inactive: [1]; [7] 4% | [1]; at 50.0 µM 66.1% | [2]; [7] -35% | [3]; [7] -27% | [4]; [7] -30% | [5]; [7] -30% | [6]; [7] -22%
active: [1]; [8] 95% | [2]; [8] 96% | [2]; at 50.0 µM 76.2% | [3]; [8] 95% | [3]; at 50.0 µM 81.7% | [4]; [8] 94% | [4]; at 50.0 µM 84% | [5]; [8] 96% | [5]; at 50.0 µM 83.9% | [6]; [8] 95% | [6]; at 50.0 µM 88.8%

Source: PubChem BioAssay (NCI)
